Screens as filed in PubChem.
Spn DPM-DC inh: S. pneumoniae DPM-DC inhibitors, primary screen, biochemical, PK/LDH-coupled NADH fluorescence | calls only at 10 µM | purified DPM-DC | AID 556, 2006 | diphosphomevalonate decarboxylase (Streptococcus pneumoniae D39) | actives 0.49% (n = 65,000);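 active = the 320 compounds with the highest percent inhibition in the single-dose primary screen, excluding strongly autofluorescent ones, cut at about 32% in these data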;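 also: kinetic rate of NADH fluorescence loss reporting ADP formed by the decarboxylase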
NADH enzymes: inhibitors of PK/LDH coupling enzymes, profiling panel, artefact control, biochemical, MLSMR library | coupled PK/LDH NADH assays, four targets | IC50, µM (top dose mostly 10 µM), for the others: top-dose inhibition | actives 0.02% (n = 65,000) | AID 774, 2007;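 active = single-dose screening hits from any of four coupled enzyme assays that gave an IC50 when retested across doses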;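 also: the DPM-DC format reads NADH fluorescence rather than 340 nm absorbance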
A340 absorber: compound light absorbance at 340 nm, profiling panel, artefact control, biochemical, MLSMR library, data from PS, PMK, MK assays. 65,000 tested, under 10 active. compound absorbance at 340 nm, fold over control. fold change at 10 µM;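 active = at 10 µM dose, initial 340 nm absorbance at least 2 fold that of control wells; inactive = change under 2 fold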;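 also: initial absorbance extrapolated from kinetic A340 decline of NADH oxidation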
Autofluor 339: intrinsic fluorescence of library compounds, ex339/em460 – biochemical, MLSMR library, data from DPM-DC assay, artefact control, profiling panel. actives 5.5% (n = 65,000). compound autofluorescence, ex339/em460 nm, NADH buffer; hits give high values; 1 = no-compound wells, NADH background. fluorescence fold increase at 10 µM;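 active = at 10 µM, mean starting fluorescence two-fold or more over control wells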;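 also: signal is the first read of a kinetic run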
Spn MK inh: S. pneumoniae MK inhibitors, primary screen, biochemical, PK/LDH-coupled NADH absorbance | mevalonate kinase [Streptococcus pneumoniae D39] | purified MK, PK/LDH-coupled NADH absorbance 340 nm | inhibition, % at 10 µM | actives 0.48% (n = 65,000) | AID 555, 2006;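 active = ranked among the strongest by inhibition in the single 10 µM screen, a fixed top-ranked set picked for dose follow-up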
PMK inhibit: S. pneumoniae PMK inhibitors, primary screen, biochemical, mevalonate pathway, pilot trial included | phosphomevalonate kinase (Streptococcus pneumoniae D39) | purified PMK, PK/LDH-coupled NADH absorbance 340 nm | inhibition, % at 10 µM | actives 0.49% (n = 65,000) | AID 539, 2006;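 active = top-ranked compounds by inhibition in the single 10 µM screen, taking a fixed number of the strongest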;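 also: 0% = full reaction with DMSO carrier and 100% = background rate without enzyme reaction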
The depositor's hits bear a star; i = inactive; nt = no result given; + = active, no number. Compounds with a hit are over-represented: about 6.8% of the library has one in this group of screens.

SMILES	Spn DPM-DC inh	NADH enzymes	A340 absorber	Autofluor 339	Spn MK inh	PMK inhibit
c1coc(CNc2nc(N3CCCCC3)nc3ccccc23)c1	nt	13%	0.99	3.7*	13	13
Cc1ccc(-n2ncc3c(=O)n(CC(=O)Nc4cccc(Cl)c4)cnc32)cc1C	i	4%	0.98	2.7*	3	9
CCOc1ccc(-c2nc(C#N)c(NCc3ccc4c(c3)OCO4)o2)cc1	i	5%	1	1.8	12	5
COc1cccc(C2C(C(N)=O)=C(C)Nc3nc(-c4ccccc4Cl)nn32)c1 (configuration not stated)	i	1%	0.99	1.1	0	0
CN(C(=O)c1ccno1)c1nnc(-c2ccccn2)s1	nt	10%	1.1	5.1*	5	15
CCCCC(=O)Nc1ccc2oc(-c3cccnc3)nc2c1	nt	7%	1	3.9*	6	8
CC(C)C(C(=O)NCC1CCCO1)N(Cc1ccco1)C(=O)CNS(=O)(=O)c1ccc(F)cc1 (configuration not stated)	i	11%	1	1	6	27*
COCCNC(=O)CSc1nc2cc(OC)c(OC)cc2c(=O)n1CCC1=CCCCC1	i	5%	1	1.1	1	13
COc1ccc(-c2[nH]c(-c3cccc(OC)c3)nc2SCC(=O)NCc2ccco2)cc1	i	6%	0.99	1.7	4	17
CN1CC=C2C(C#N)=C(N)C(C#N)(C#N)C(CCc3ccccc3)C2C1 (configuration not stated)	i	6%	1	2*	3	1
CCOC(=O)c1c(NC(=O)c2ccco2)sc(C(=O)N2CCCC2)c1C	i	1%	1.1	1.2	3	0
Cc1cc(NC(=O)c2cnc3ccccn3c2=O)no1	i	15%	1.1	3.7*	0	15
Cc1ccc(CCP(=O)(O)CN2CCCCC2)cn1	i	6%	1.1	1.1	3	9
COc1ccccc1CNc1ncnc2c1nnn2Cc1ccccc1	i	1%	0.99	1.1	0	3
O=C(Cn1nnc(-c2ccccc2NC(=O)c2cccs2)n1)Nc1ccccc1	i	13%	0.99	2.4*	11	15
CCOc1ccccc1Oc1c(C)oc2cc(OC(=O)N3CCOCC3)ccc2c1=O	i	4%	1	1.1	4	7
CCOC(=O)c1[nH]c2cc(OC)c(OC)cc2c1NC(=O)CN(C)C1CCCCC1	nt	13%	1.1	3.7*	11	14
COc1ccc(CCNc2oc(COc3ccccc3)nc2C#N)cc1	i	3%	1	1.1	9	0
COc1ccc(OC)c(N(CC(=O)Nc2ccc3c(c2)OCCO3)S(C)(=O)=O)c1	i	6%	1	1.1	10	9
Cc1cc(Nc2nc3c(c(=O)n(C)c(=O)n3C)n2C)n(-c2ccccc2)n1	i	8%	1	1.1	0	21
Cc1cc(C(=O)NCCCn2ccnc2)cs1	i	4%	1	1.1	6	4
CCOc1ccc(CCNC(=O)C2CCCN(c3nn4c(=O)cc(C)nc4s3)C2)cc1 (configuration not stated)	i	7%	1	1.1	0	22
COc1cc2[nH]c(=O)n3nc(-c4ccccc4)nc3c2cc1OC	nt	16%	1.1	2.1*	13	19
COc1ccc(CCC(=O)Nc2nc3c(s2)CN(C)CC3)cc1OC	i	9%	1.1	1.1	9	15
CCOC(=O)c1[nH]c2ccccc2c1NC(=O)c1ccc2c(c1)OCO2	i	1%	1.1	1.1	3	0
SMILES	Spn DPM-DC inh	NADH enzymes	A340 absorber	Autofluor 339	Spn MK inh	PMK inhibit
COc1cc2cc3c(N)c(C(=O)NCc4ccco4)sc3nc2cc1OC	i	13%	1.1	1.2	9	20
Cc1nn(-c2ccccc2)c2sc(C(=O)n3cccn3)cc12	nt	9%	1.1	2.2*	6	11
CC(=O)Oc1cc2oc(=O)c3c(c2cc1Cl)CCC3	nt	14%	1	4.9*	4	23
Cc1cc(NCCN2CCOCC2)n2nc(C)c(-c3ccccc3)c2n1	i	3%	0.99	1.1	7	10
c1cc(-c2nnc(-c3ccncc3)o2)ccn1	i	2%	1	1.1	7	0
COc1ccc(-c2cc(-c3ccccc3)n3ncnc3n2)cc1	nt	2%	1.1	2.4*	3	0
CC(OC(=O)c1cc2sccc2n1C)C(=O)NCC1CCCO1 (configuration not stated)	i	9%	1	1	0	22
O=C(O)CCN1C(=O)c2ccc(NC(=O)c3cccs3)cc2C1=O	nt	10%	1.1	3.6*	12	8
Cc1c(Cc2ccccc2)c(=O)oc2c(CN(C)C)c(O)c(Cl)cc12	nt	2%	1.2	3.8*	1	2
CCOC(=O)c1cnc2c(-c3ccccc3)cnn2c1N	i	3%	1.1	2.1*	10	0
CCOC(=O)CNc1c(-c2ccc(O)cc2)nc2ccccn12	nt	8%	1.1	3.7*	1	15
COc1ccc(C)cc1NC(=O)c1cc2cc3ccc(C)cc3nc2o1	nt	8%	1.1	4*	4	11
O=C(CSc1nc2ccccc2[nH]1)N1CCCCC1	i	2%	1	1	6	6
O=C(Cc1coc(-c2ccc(F)cc2)n1)N1CCOCC1	i	11%	1	1	0	32*
Cc1nnc(Sc2nc(Sc3nnc(C)s3)nc(N3CCN(C)CC3)n2)s1	i	6%	1	1.1	6	13
Cc1ccc(OCCN2CCCCCC2)c(C)c1	i	5%	1	1.1	6	10
C=CCc1ccccc1OCCCCN1CCCC1	i	6%	1	1	45*	9
Cc1ccc2[nH]c3c(NCCCN4CCCC4=O)ncnc3c2c1	nt	9%	1.1	3.8*	7	10
CC1=NC(C(F)(F)F)(C(F)(F)F)C(C#N)=C(C)N1	i	2%	1.1	1.1	0	5
CCOC(=O)c1ccc(N2C(=O)C(O)=C(C(C)=O)C2c2ccc(O)c(OC)c2)cc1 (configuration not stated)	i	4%	1.1	1.1	5	7
Cc1ccc2oc(=O)c3cc(C(=O)N4CCN(C(=O)c5ccco5)CC4)sc3c2c1	i	5%	1.2	1.3	4	7
COC(=O)C1=C(C)N(c2ccc(Cl)c(Cl)c2)C(=O)C1	i	0%	1.1	1.1	0	0
CCOc1cc(NC(=O)c2ccco2)c(OCC)cc1NC(=O)c1cc(OC)c(OC)c(OC)c1	nt	5%	1.1	4*	7	3
